Results from article PMC5540273 (PLoS ONE, 2017).
“And” between values parts separate entries of the source, which are not always exact repeats. Identical values can stand only once. Like-named read-outs stand apart in the source and are kept apart here.

Experiments:
ABL2 = settings: concentration: 1 μM, replicates: in singlicate, n = 1
ACVR1B = settings: concentration: 1 μM, replicates: in singlicate; n = 1
ACVR1 = settings: concentration: 1 μM, replicates: in singlicate; n = 1
ACVR2A = settings: concentration: 1 μM, replicates: in singlicate; n = 1
ACVR2B = settings: concentration: 1 μM, replicates: in singlicate; n = 1
ACVRL1 = settings: concentration: 1 μM, replicates: in singlicate; n = 1
ADCK3 = system: T1, ADCK3; settings: concentration: 1 μM, replicates: in singlicate, n = 1
T1 construct: gene CABC1

ADCK4 = settings: concentration: 1 μM, replicates: in singlicate, n = 1
AKT1 = settings: concentration: 1 μM, replicates: in singlicate; n = 1
AKT2 = settings: concentration: 1 μM, replicates: in singlicate, n = 1
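Note: KINOMEscan kinase panel screen.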

Compound	%Inh (ABL2) [%]	%Inh (ACVR1B) [%]	%Inh (ACVR1) [%]	%Inh (ACVR2A) [%]	%Inh (ACVR2B) [%]	%Inh (ACVRL1) [%]	%Inh (ADCK3) [%]	%Inh (ADCK4) [%]	%Inh (AKT1) [%]	%Inh (AKT2) [%]	%Inh (ABL2; 1 µM)	%Inh (ADCK3; 1 µM)	%Inh (ADCK4; 1 µM)	%Inh (AKT2; 1 µM)
FC(F)(F)c1cc(Nc2nccc(-c3c(-c4ccc(Cl)cc4)nn4ncccc34)n2)ccc1Cl [GW829351]	0	0	0	0	12	0	0	27	0	0				
O=C(NCCCN1CCCC1=O)c1cnc(NCc2cc(Cl)ccc2Cl)nc1NC1CCNCC1	0	0	0	0	0	0	9	0	0	0				
Oc1ccc2ncnc(Nc3ccc(OCc4ccccc4)cc3)c2c1 [GI262866]	7	0	0	0	9	0	0	0	0	9				
O=C(Nc1ccccc1)Nc1ccc(Oc2ccc3nccn3n2)cc1	27	0	5	24	9	0	15	1	13	0				
CCc1nc(-c2cccc(C)c2)c(-c2ccnc(NC(=O)c3ccccc3)c2)s1	27	12	0	0	0	0	17	20	0	13				
CN1c2ccc(-c3ccc(C(=O)NCCO)cc3)cc2-c2[nH]ncc2S1(=O)=O	7	0	22	0	2	0	0	3	11	0				
Fc1cccc(COc2ccc(Nc3ncnc4cc[nH]c34)cc2Cl)c1	10	12	19	0	3	16	1	17	0	0				
CNc1nccc(-c2c(-c3ccc(F)cc3)ncn2CCCN2CCOCC2)n1 [SB-222516]	12	19	8	4	4	15	1	0	18	0				
Cl.c1ccc(Cn2ccc3cc(Nc4ncnc5ccccc45)ccc32)cc1 [GW275568]	0	0	10	2	16	0	24	4	3	12				
COc1ccc(-c2nc3n(c2-c2ccncc2)CCC3)cc1 [SKF-104493]		19	0	0	0	0			0		5% and 0%	0% and 6%	12% and 6%	0% and 3%
Cn1ccc2ncnc(Oc3ccc(NC(=O)Nc4cccnc4)c(Cl)c3)c21	11	0	0	0	0	0	0	0	0	8				
Nc1nc(-c2ccc3c(N)n[nH]c3c2)cc(N2CCC[C@@H](C(=O)Nc3ccccc3)C2)n1.O=C(O)C(F)(F)F.O=C(O)C(F)(F)F [GSK2288359]	0	0	0	0	0	0	0	11	0	7				
CS(=O)(=O)CCNCc1ccc(-c2ccc3ncnc(Nc4ccc(OCc5ccccc5)c(Cl)c4)c3c2)o1.Cl [GW574783]	0	0	2	4	22	0	23	20	46	21				
C[C@@H]1CCN(C(=O)CO)C[C@@H]1N(C)c1ncnc2[nH]ccc12	0	13	0	0	0	8	0	0	0	0				
Fc1cccc(COc2ccc(Nc3ncnc4sc(-c5ccc[nH]5)cc34)cc2Cl)c1 [GW707818]	0	2	9	5	16	4	1	24	0	7				
COc1cc2ncnc(Nc3ccc(OCc4ccccc4Br)c(Cl)c3)c2cc1OC.Cl [GI261590]	16	0	0	0	4	0	22	37	0	5				
Cc1ccc(NC(=O)c2cccc(C#N)c2)cc1-c1ccc(C(=O)Nc2ccncc2)cc1 [GSK1398463]	54	0	18	0	0	2	18	6	0	0				
CN1CCC(n2cnc(-c3ccc(F)cc3)c2-c2ccnc(NC3CCNCC3)n2)CC1 [SB-229482]	0	0	0	0	0	7	9	5	0	0				
FC(F)(F)c1ccc(-c2cc(-c3c[nH]nc3-c3ccccn3)ccn2)cc1 [GW599550]	16	46	16	0	34	0	9	37	0	0				
COc1ccc(-c2oc3ncnc(N)c3c2-c2ccc(OC)cc2)cc1 [SB-589132]	20	0	21	0	0	12	12	55	0	0				
Fc1ccc(-c2ncn(CCCNCc3ccccc3)c2-c2ccncc2)cc1	12	10	2	0	0	17	0	0	19	12				

Compound	%Inh (ABL2) [%]	%Inh (ACVR1B) [%]	%Inh (ACVR1) [%]	%Inh (ACVR2A) [%]	%Inh (ACVR2B) [%]	%Inh (ACVRL1) [%]	%Inh (ADCK3) [%]	%Inh (ADCK4) [%]	%Inh (AKT1) [%]	%Inh (AKT2) [%]	%Inh (ABL2; 1 µM)	%Inh (ADCK3; 1 µM)	%Inh (ADCK4; 1 µM)	%Inh (AKT2; 1 µM)
CNc1nccc(-c2c(-c3ccc(F)cc3)ncn2C2CCN(C)CC2)n1 [SB-222903]	0	0	0	0	0	0	0	22	0	2				
Nc1nc(-c2ccc3c(N)n[nH]c3c2)cc(N2CCCCC2)n1 [GSK2228768]	12	0	0	0	0	0	0	6	0	0				
Cl.O=S(=O)(c1cccc(F)c1)c1ccc(Nc2ncnc3cc(Br)sc23)cc1Cl [GSK306886]	0	0	18	0	0	7	11	22	0	3				
COc1ccc(Nc2nccc(N3CCC(NC(=O)c4cccc(NC(C)=O)c4)C3)n2)cc1 (centres unmarked) [GSK1379732]	0	0	6	0	0	2	8	36	0	14				
COc1ccc(NC(=O)c2ccc(-c3cc(-c4nnc(C)o4)ccc3C)cc2)cc1 [GW595885]	16	0	0	0	5	0	0	28	0	0				
FC(F)(F)c1ccc(-c2nn3ncccc3c2-c2ccnc(Nc3cccc(C(F)(F)F)c3)n2)cc1 [GW828205]	16	24	0	6	19	10	23	0	0	0				
O=C(CCO)NCCn1ccc2ncnc(Nc3ccc(Oc4cccc(C(F)(F)F)c4)c(Cl)c3)c21	0	0	0	0	0	0	3	0	0	0				
CC(C)N1CCC(n2cnc(-c3ccc(F)cc3)c2-c2ccnc(N)n2)CC1 [SB-223132]	0	0	0	22	25	0	31	0	3	0				
Cc1cccc(-c2nc(Nc3ccc4[nH]nnc4c3)c3ccccc3n2)n1 [GW867587]	0	0	0	0	0	0	0	8	5	0				
Fc1cccc(COc2ccc(Nc3ncnc4nn5ccccc5c34)cc2Cl)c1 [GW689066]	1	0	0	0	0	0	5	42	0	3				
Cl.Cl.c1ccc(-c2cc3ccncc3cc2OC2CCNCC2)cc1 [GSK1122999]	8	0	22	0	0	0	22	42	0	0				
Cn1ccc2ncnc(Nc3ccc(Oc4cccc(Cl)c4)c(Cl)c3)c21	16	28	0	0	17	0	1	0	22	7				
Clc1cccc(-c2nc(Nc3ccncc3)c3ccccc3n2)c1 [GW873004]	28	72	0	25	15	9	30	20	11	0				
Fc1ccc(Nc2nccc(-c3c(-c4ccc(Cl)cc4)nn4ncccc34)n2)cc1F [GW829058]	19	20	0	0	0	0	0	0	18	9				
COc1ccc(Nc2nccc(N3CCC(NC(=O)Nc4ccc5c(c4)OCO5)C3)n2)cc1 (centres unmarked) [GSK1379745]	18	0	1	0	5	0	17	41	0	7				
NC(=O)c1sc(-n2cnc3ccccc32)cc1OCc1ccccc1F [GSK1024306]	8	0	0	0	2	0	5	7	0	0				
O=C(Nc1n[nH]c2nc(-c3ccco3)c(Br)cc12)c1ccc(CN2CCCC2)cc1.O=C(O)[C@H](O)[C@@H](O)C(=O)O [SB-742352]	0	0	24	0	0	0	0	0	0	0				
Clc1cc(Nc2ncnc3cc[nH]c23)ccc1OCc1ccccn1	0	28	10	0	0	5	9	3	10	19				
CC(=O)Nc1n[nH]c2ncc(-c3ccccc3)cc12 [SB-548492]	11	2	13	37	10	0	0	0	0	0				
CC(C)(C)c1ccc(-n2cnc3c(N)ncnc32)cc1 [SKF-97263]	7	0	10	7	0	0	23	0	0	12				
